# Screening results from PubChem BioAssay.
# Dicer inh = blocks human Dicer maturation of pre-miR-21; cat-ELCCA pre-miR-21 Dicer processing, chemiluminescence; hits give high values; z-score at 25 µM; 47,000 compounds, 6% hits; Q9UPY3; AID 1347074; in the data active = z-score above about 3, passing the limit was not always enough;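 note: plate controls were vehicle for no effect and no enzyme for full effect; higher signal means more uncleaved substrate so more Dicer inhibition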
# Target sequence (Q9UPY3 whole entry, looked up): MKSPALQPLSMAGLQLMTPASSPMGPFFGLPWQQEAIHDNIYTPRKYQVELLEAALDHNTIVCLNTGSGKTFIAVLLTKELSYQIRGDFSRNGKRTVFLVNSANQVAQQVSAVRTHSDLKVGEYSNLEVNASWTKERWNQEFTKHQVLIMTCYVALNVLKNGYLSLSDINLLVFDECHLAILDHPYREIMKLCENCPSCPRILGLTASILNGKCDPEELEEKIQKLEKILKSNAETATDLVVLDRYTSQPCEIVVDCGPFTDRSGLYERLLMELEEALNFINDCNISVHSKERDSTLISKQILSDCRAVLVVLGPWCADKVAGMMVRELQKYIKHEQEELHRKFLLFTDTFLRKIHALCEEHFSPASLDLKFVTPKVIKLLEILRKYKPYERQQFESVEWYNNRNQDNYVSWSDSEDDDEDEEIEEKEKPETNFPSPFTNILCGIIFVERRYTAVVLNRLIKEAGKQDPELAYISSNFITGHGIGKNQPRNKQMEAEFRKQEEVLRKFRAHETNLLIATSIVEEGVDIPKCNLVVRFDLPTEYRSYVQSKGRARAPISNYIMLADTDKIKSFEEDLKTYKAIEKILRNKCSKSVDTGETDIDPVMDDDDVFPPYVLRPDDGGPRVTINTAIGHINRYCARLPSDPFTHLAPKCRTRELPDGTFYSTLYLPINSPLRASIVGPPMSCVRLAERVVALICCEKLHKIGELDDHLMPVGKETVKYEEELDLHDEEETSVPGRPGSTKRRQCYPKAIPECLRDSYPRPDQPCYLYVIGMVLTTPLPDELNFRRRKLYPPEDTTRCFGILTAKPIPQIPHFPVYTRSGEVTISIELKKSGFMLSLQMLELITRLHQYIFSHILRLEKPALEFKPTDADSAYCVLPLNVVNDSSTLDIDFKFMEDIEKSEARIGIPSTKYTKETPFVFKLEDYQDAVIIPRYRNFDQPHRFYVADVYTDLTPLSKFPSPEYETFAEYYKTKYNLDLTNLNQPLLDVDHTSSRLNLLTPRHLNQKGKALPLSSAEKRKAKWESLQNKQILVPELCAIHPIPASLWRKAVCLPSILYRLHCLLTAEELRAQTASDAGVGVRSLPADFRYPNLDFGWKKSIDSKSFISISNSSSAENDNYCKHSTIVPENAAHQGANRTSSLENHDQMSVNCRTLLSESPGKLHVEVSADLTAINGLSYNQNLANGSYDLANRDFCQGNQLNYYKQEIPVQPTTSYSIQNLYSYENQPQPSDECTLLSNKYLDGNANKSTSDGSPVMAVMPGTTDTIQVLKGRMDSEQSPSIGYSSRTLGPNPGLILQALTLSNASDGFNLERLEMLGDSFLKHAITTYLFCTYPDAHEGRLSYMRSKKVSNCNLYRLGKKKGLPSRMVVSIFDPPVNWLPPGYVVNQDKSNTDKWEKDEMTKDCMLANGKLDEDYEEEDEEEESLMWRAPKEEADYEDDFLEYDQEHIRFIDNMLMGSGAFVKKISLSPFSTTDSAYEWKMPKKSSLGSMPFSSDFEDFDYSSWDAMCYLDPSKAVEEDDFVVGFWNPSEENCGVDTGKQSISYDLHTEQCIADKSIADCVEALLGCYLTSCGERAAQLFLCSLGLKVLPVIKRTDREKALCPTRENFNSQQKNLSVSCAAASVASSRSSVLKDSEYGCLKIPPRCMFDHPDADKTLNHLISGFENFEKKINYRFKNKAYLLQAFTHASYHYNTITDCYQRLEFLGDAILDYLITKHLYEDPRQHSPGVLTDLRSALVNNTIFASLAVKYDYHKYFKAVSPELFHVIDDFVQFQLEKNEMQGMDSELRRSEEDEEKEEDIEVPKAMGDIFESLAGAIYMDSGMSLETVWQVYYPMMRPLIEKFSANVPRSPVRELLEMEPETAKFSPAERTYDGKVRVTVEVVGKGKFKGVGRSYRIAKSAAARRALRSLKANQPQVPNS
# Starred values were filed as active, the others as inactive. Many of the other results were omitted from the sample, so hits are more common in it than they were.
SMILES,Dicer inh
COC(=O)c1c(C)[nH]c(C)c1/C=C1\C(=O)Nc2ccccc21,-0.03
Cc1cccc(NC(=O)c2ccccc2)n1,0.52
COc1nccnc1NS(=O)(=O)c1ccc(NCc2cc(Br)ccc2O)cc1,6.31*
COc1ccc(OC)c(S(=O)(=O)N2CCC(C)CC2)c1,0.36
N[C@@H](Cc1cc(I)c(Oc2cc(I)c(O)c(I)c2)c(I)c1)C(=O)O,4.34*
O=C(c1cc2n(n1)C(C(F)(F)F)CC(c1ccccc1)N2)N1CCOCC1 (stereo not drawn),3.6*
CC(=O)O[C@H]1CC2(C)[C@@H](C[C@@H](O)[C@H]3[C@@]4(C)CC[C@@H](O)[C@@H](C)[C@@H]4CC[C@@]32C)C1=C(CCC=C(C)C)C(=O)O (stereo partly drawn),-1.16
Cc1nc(Nc2ncc3c(n2)CC(c2ccc(F)cc2)CC3=O)nc2c(C)cccc12 (stereo not drawn),0.98
COc1ccc(S(=O)(=O)NCCCC(=O)O)cc1,3.15*
COc1ccc(/C(O)=C2\C(=O)C(=O)N(CCN3CCOCC3)C2c2ccc(OC)c(OC)c2)cc1 (stereo not drawn),0.2
O=C1CC(c2ccc3c(c2)OCO3)c2c(-c3ccccc3)nn(-c3ccccc3)c2N1 (stereo not drawn),0.02
N#Cc1c(Br)cnn1Cc1ccc(Cl)cc1,1.19
CN(C(=O)C(Cl)Cl)C1CC2C=CC1C2 (stereo not drawn),0.77
N/C(=N\O)c1ccc(C(F)(F)F)cc1,0.62
COc1ccc(C2Nc3ccccc3NC3=C2C(=O)CC(c2cccs2)C3)cc1 (stereo not drawn),23.9
O=c1ccn(-c2ccc(F)cc2)nc1-c1ccnc(SCc2ccc(C(F)(F)F)cc2)n1,0.29
CC(=O)C1=NN(c2ccccc2)C2(SCC(=O)N2c2ccccc2)S1 (stereo not drawn),-1.65
C/C(=N\O)c1nnn(-c2cc(C(F)(F)F)cc(C(F)(F)F)c2)c1C,0.89
COc1ccc(-c2cc(-c3ccccc3O)[nH]n2)cc1,4.58*
O=C1Nc2ccccc2/C1=C/c1ccc(Oc2ccccc2)nc1,-2.45
Cn1c(=O)c2c(nc(NCCCO)n2Cc2ccccc2F)n(C)c1=O,0.32
O=C(CC(=O)c1ccc2ccccc2c1O)c1ccco1,2.38
CCOc1ccccc1C1Nc2ccc(C)cc2-c2cc(C)nn21 (stereo not drawn),4.11*
O=C(NC(CO)C(=O)O)c1ccccc1 (stereo not drawn),2.07
COc1ccc(-c2nnc3c4ccccc4c(C)nn23)cc1S(=O)(=O)N(C)C1CCCCC1,0.88
SMILES,Dicer inh
COc1cccc(C(Nc2ccccn2)c2ccc3ccc(C)nc3c2O)c1OC (stereo not drawn),0.22
COC(=O)c1cncc(C(=O)OC)c1,-1.12
CC1CN(C(=O)CSc2nc(-c3cccs3)cc(C(F)(F)F)n2)CC(C)O1 (stereo not drawn),-0.42
COc1ccc(-c2cc(OC(=O)c3ccc(Cl)cc3)c3c(C)oc(C)c3c(=O)c2)cc1,1.73
Cc1cc(C)c(-n2c(SCC(=O)Nc3ccc(C(C)C)cc3)n[nH]c2=O)c(C)c1,0.12
CC(C)(C)NC(=S)Nc1ccccc1C(F)(F)F,-0.62
COc1ccc(C2c3c(oc4cc(C)c(C)cc4c3=O)C(=O)N2c2nccs2)cc1OC (stereo not drawn),0.58
CC/C(=C\c1sc2ccc(OC)cc2[n+]1CC)SC,-5.41
Cc1cccc(NC(=S)NNC(=O)NNC(=S)Nc2cccc(C)c2)c1,1.57
COc1cccc(C2C(C#N)=C3N=C(N)c4ccccc4N3C3=C2C(=O)CCC3)c1OC (stereo not drawn),-2.36
O=C(C1Sc2nnc(-c3ccccc3)n2NC1c1ccccc1)N1CCCC1 (stereo not drawn),-0.08
COc1ccc(Oc2ccc([N+](=O)[O-])cc2C(=O)O/N=C(\N)c2ccc(C(C)(C)C)cc2)cc1,-0.91
CSc1nc(CSc2ccc(Cl)cc2)nc(C2CC2)c1C#N,6.88
CC1(C)CC(=O)C2=C(C1)N1C(=C(C#N)C2c2ccccc2F)N=C(N)c2ccccc21 (stereo not drawn),3.19*
Cc1ccc(/C(O)=C2\C(=O)C(=O)N(CCCn3ccnc3)C2c2ccccc2)cc1 (stereo not drawn),2.21
O=c1nc(Nc2ccccc2)oc2ccccc12,3.75*
Cn1c(Cc2nn(C)c(=O)c3ccccc23)nnc1SCc1ccc(Cl)cc1Cl,-0.64
CC(C)(C)Nc1nc(C(N)=O)nc(N2CCOCC2)n1,5.07*
Cc1cc(C)nc(SCC(=O)n2c(C)c(C)c3ccccc32)n1,1.34
CC(=O)c1c(O)c2ccccc2n(C)c1=O,-0.09
COc1ccc(-c2nc(-c3ccc(Cl)cc3)c(-c3ccccc3)s2)cc1,2.51
CCC(C)NC(=O)CN1C(=O)c2cccc3cccc1c23 (stereo not drawn),0.41
Cc1ccc(-c2nc3cc(Cl)ccc3o2)cc1NC(=O)c1ccc([N+](=O)[O-])o1,0.65
CCOC1O[C@@H]2[C@H](O1)[C@@H](CO)O[C@H]2n1cnc2c(N)ncnc21 (stereo partly drawn),-0.14
Cc1cc(C)c2c(n1)sc1c(Sc3nnc(-c4ccncc4)n3Cc3ccccc3)ncnc12,14.8
SMILES,Dicer inh
O=C(COc1ccccc1)OCC(=O)c1ccc(Br)cc1,1.64
Cc1c(C)n(Cc2ccc(Br)cc2)c(=O)n(Cc2ccc(Br)cc2)c1=O,15.1
COc1ccc(O)c(C2=NN3C(C2)c2cccc(OC)c2OC3c2cc(OC)ccc2OC)c1 (stereo not drawn),2.92
Cn1c(=O)n(CC(=O)O)c(=O)c2c1nc1n2CCCN1c1ccc(Cl)cc1,3.02*
Cc1cc(=O)oc2cc(O)ccc12,0.16
FC(F)(F)c1c2c(nc3cc(-c4cccs4)nn13)-c1ccccc1C2,-0.63
CCOC(=O)c1cc2nc3sccn3c2s1,-0.99
COc1ccc(Oc2cc(C(F)(F)F)nc3cc(C(C)(C)C)nn23)cc1,-1.66
Nc1ccccc1NC(=O)c1ccccc1O,0.52
Cc1ccc2c(c1)-c1cc(C)nn1C(c1ccc(O)c(O)c1)N2 (stereo not drawn),3.46*
O=C(Nc1ccccc1)c1cc2ccccc2c(N=Nc2ccc(Cl)cc2)c1O,-0.1
O=C(Nc1cccc(O)c1)C1CC(c2cccc(Br)c2)=NO1 (stereo not drawn),0.55
COC(=O)c1ccc(Cl)cc1NS(C)(=O)=O,-1.42
N#C/C(=C\Nc1ccc(Cl)cn1)S(=O)(=O)c1ccccn1,-2.11
S=C(SCc1ncon1)N1CCCC1,-0.61
Cc1cc(-c2nnc(CSc3cc(Cl)ccc3Cl)o2)ccc1[N+](=O)[O-],-0.87
O=[N+]([O-])c1cc(Cl)ccc1Sc1ccccn1,0.16
Cc1ccccc1NC(=S)N1CCCCC1C (stereo not drawn),3.43*
CN(CCOC(=O)Nc1cc(Cl)cc(Cl)c1)c1ncc(C(F)(F)F)cc1Cl,-0.65
COc1cccc(C2C3=C(Nc4c2c(=O)n(C)c(=O)n4C)c2ccccc2C3=O)c1 (stereo not drawn),-1.38
Cc1c(C#N)c(NC(=O)c2ccc(C(F)(F)F)cc2)n(CC2CC2)c1C,-0.23
Cc1nc2c(cnn2-c2ccccc2)c(=O)n1/N=C/c1ccc2c(c1)OCO2,2.13
CCOC(=O)C1=C(N)Oc2cc(O)ccc2C1c1ccccc1 (stereo not drawn),0.12
CCOC(=O)C(Cc1cc(F)cc2c1OCOC2)(NC(C)=O)C(=O)OCC,-0.99
O=C1CSC(=O)N1c1ccc(Cl)cc1,-0.02
SMILES,Dicer inh
Cc1[nH]c2ccccc2c1C1(O)C(=O)N(Cc2ccc3c(c2)OCO3)c2ccccc21 (stereo not drawn),3.86*
COc1cc(/C=N/N=C2/SC(CC(=O)O)C(=O)N2C)cc(OC)c1OC (stereo not drawn),2.52
CCc1ccccc1CSc1nc(C)cc(C)c1C#N,0.42
CNC(=O)c1c(NC(=O)c2ccco2)sc2c1CCC(C(C)(C)C)C2 (stereo not drawn),0.51
O=C(COc1ccc2c(c1)oc(=O)c1ccccc12)OCc1ccccc1,4.55*
O=C(c1csc(-c2ccc3c(c2)CCO3)n1)N1CCN(C2c3ccccc3-c3ccccc32)CC1,3.84
CCOC(=O)Nc1c(C(=O)OCC)[nH]c2ccc(OC)cc12,5.23*
Cc1cc(Cc2ccc(C(F)(F)F)cc2)c(=O)[nH]n1,3.14*
c1ccc(Sc2c(-c3ccccc3)nc3ccccn23)cc1,-2.18
